Source: PubChem BioAssay (Tox21)
Results filed as inconclusive are left out. Calls of active or inactive are those of the source. Unless noted, calls come from the whole dose curve; as a rule, active = well fitted curve in the direction sought with a large enough effect in the repeat runs; inconclusive = weak or mixed curves; inactive = no such curve, though single readings can be large; an effect the other way counts as inactive or inconclusive.

Legend:
[1] = qHTS assay to identify small molecule agonists of H2AX (AID 1224845; active = well fitted activation curve with a large enough effect in the signal ratio in the repeat runs, not every such curve was filed as active; the % refers to the signal ratio)
How it was run: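 Wild-type CHO-K1 cells, plated overnight, exposed 3hr at 37C to 15 concentrations (0.76% DMSO final). Lysed, then HTRF anti-pH2AX (S139) cryptate and anti-H2AX-d2 antibodies, 24 hr room temperature; 665/620 nm emission read.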

[2] = qHTS assay to identify small molecule agonists of H2AX - cell viability counter screen (AID 1224847; calls by dose curve; note: top concentration of the series differs between compounds; nearly all actives have a fitted effect of over 30% in size)
How it was run: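 Counter-screen for viability: CellTiter-Glo ATP luminescence read after 3 h compound treatment (15-point titration, 0.76% DMSO final) of CHO-K1 cells at 37C, with 30 min room-temperature reagent incubation.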

[3] = qHTS assay to identify small molecule antagonists of the estrogen related receptor (ERR) signaling pathway from Tox21 library (AID 1224848); note: nearly all actives have a fitted effect of over 50% in size
How it was run: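 Luminescent reporter read-out (ONE-Glo) from NTP's ERR cell line after 18 h treatment at 37 C with DMSO-dissolved Tox21 compounds; cells pre-plated 6 h beforehand at 2,000 per well.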

[4] = qHTS assay to identify small molecule agonists of the estrogen related receptor (ERR) signaling pathway from Tox21 library (AID 1224849; calls by dose curve; note: nearly all actives have a fitted effect of over 15% in size); conditions: ERR reporter cell line, ONE-Glo luciferase, 18 h; at 92.4 µM (top of the series) unless noted
How it was run: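 We plated ERR reporter cells, waited 6 h, added compounds in DMSO by pin tool and incubated them 18 h at 37 C. ONE-Glo was then added and luminescence read after 30 min.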

[5] = qHTS RealTime-Glo MT Cell Viability Assay in HepG2 cells - 24 hour (AID 1224867); note: nearly all actives have a fitted effect of over 50% in size
How it was run: (§1)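 Tox21 10K library screened in qHTS format on HepG2 cells carrying RealTime-Glo reagents. Compounds were added after a 5 h preincubation, and the luminescent signal from continuous culture was measured repeatedly during 40 h treatment.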

[6] = qHTS RealTime-Glo MT Cell Viability Assay in HEK293 cells - 32 hour (AID 1224868); note: top concentration of the series differs between compounds; nearly all actives have a fitted effect of over 50% in size
How it was run: (§2)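 Luminescence generated by NanoLuc from substrate produced by living HEK293 cells served as the viability signal. Each value reflects the reading at its stated time point during continuous 40 h compound exposure at 37 C.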

[7] = A CellTox Green Cytotoxicity Assay to monitor cytotoxicity in HEK293 cells - 0 hour (AID 1224869); note: nearly all actives have a fitted effect of over 50% in size
How it was run: (§3)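 Each value comes from one timepoint of a single continuous run in which HEK293 cells with CellTox Green were exposed to compound for up to 40 h at 37 C, dye fluorescence rising with cell death.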

[8] = qHTS RealTime-Glo MT Cell Viability Assay in HepG2 cells - 40 hour (AID 1224870); note: nearly all actives have a fitted effect of over 50% in size
How it was run: (§4)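 HepG2 cells (600/well) mixed with RealTime-Glo MT reagent, settled 5 h at 37 C/5% CO2 before compound addition. Nonlytic NanoLuc luminescence from viable-cell prosubstrate reduction read repeatedly during 40 h treatment at 37 C.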

[9] = A CellTox Green Cytotoxicity Assay to monitor cytotoxicity in HEK293 cells - 40 hour (AID 1224871); note: nearly all actives have a fitted effect of over 45% in size
How it was run: as §3

[10] = qHTS RealTime-Glo MT Cell Viability Assay in HEK293 cells - 40 hour (AID 1224874); conditions: RealTime-Glo luminescence; max response: stronger effect = lower value; note: nearly all actives have a fitted effect of over 50% in size
How it was run: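 qHTS format; HEK293 cells with NanoLuc/prosubstrate reagent, 37 C/5% CO2 for 5 h pre-dosing; compounds 23 nL in DMSO; luminescence at each time point reflects viable cells.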

[11] = A CellTox Green Cytotoxicity Assay to monitor cytotoxicity in HEK293 cells - 24 hour (AID 1224875); note: nearly all actives have a fitted effect of over 45% in size
How it was run: as §3

[12] = qHTS RealTime-Glo MT Cell Viability Assay in HepG2 cells - 32 hour (AID 1224877); note: nearly all actives have a fitted effect of over 55% in size
How it was run: as §1

[13] = qHTS assay to identify small molecule agonists of the hypoxia (HIF-1) signaling pathway - cell viability counter screen (AID 1224844; calls by dose curve; note: nearly all actives have a fitted effect of over 50% in size)
How it was run: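 Luminescent ATP content (CellTiter-Glo, 30 min, room temperature) served as the viability measure in HRE-bla ME-180 cells exposed to compounds for 17 hrs in low-serum medium (0.5% dialyzed FBS).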

[14] = qHTS assay to identify small molecule agonists of the hypoxia (HIF-1) signaling pathway (AID 1224846; active = well fitted activation curve with a large enough effect in the signal ratio in the repeat runs, not every such curve was filed as active; the % refers to the signal ratio)
How it was run: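 Measured by blue/green FRET after loading CCF4-AM: beta-lactamase expressed from a hypoxia response element in ME-180 cells. Test agents were delivered in DMSO and left 17 hrs; cells had been plated 5 hrs earlier in low-serum (0.5% dialyzed FBS) medium.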

[15] = qHTS RealTime-Glo MT Cell Viability Assay in HEK293 cells - 16 hour (AID 1224872)
How it was run: as §2

[16] = qHTS RealTime-Glo MT Cell Viability Assay in HepG2 cells - 8 hour (AID 1224873); note: nearly all actives have a fitted effect of over 55% in size
How it was run: as §4

[17] = A CellTox Green Cytotoxicity Assay to monitor cytotoxicity in HepG2 cells - 16 hour (AID 1224876); note: nearly all actives have a fitted effect of over 45% in size
How it was run: (§5)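 Continuous culture of HepG2 cells with a membrane-impermeant DNA dye; rising fluorescence marks dead cells. Compound exposure lasted up to 40 h at 37 C, with reads every 8 h from 0 h.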

[18] = A CellTox Green Cytotoxicity Assay to monitor cytotoxicity in HepG2 cells - 40 hour (AID 1224879); note: nearly all actives have a fitted effect of over 40% in size
How it was run: as §5

[19] = A CellTox Green Cytotoxicity Assay to monitor cytotoxicity in HepG2 cells - 24 hour (AID 1224878); note: nearly all actives have a fitted effect of over 45% in size
How it was run: as §5
% is set by controls: 0 for no effect and ±100 for the full control effect.

CCCCOCCOC(=O)COc1nc(Cl)c(Cl)cc1Cl
inactive: outcome [1] | Potency [2] | Potency [3] | activity change, positive = activation [4] 0.145% | outcome [5] | Potency [6] | outcome [7] | outcome [8] | Potency [9] | max response [10] 7.86% | outcome [11] | outcome [12]

COc1ccc(-c2cc(=O)c3c(O)cc(O[C@@H]4O[C@H](CO[C@@H]5O[C@@H](C)[C@H](O)[C@@H](O)[C@H]5O)[C@@H](O)[C@H](O)[C@H]4O)cc3o2)cc1O
inactive: outcome [13] | outcome [14] | Potency [2] | activity change, positive = activation [4] -13.8% [at 42.5 µM] | outcome [5] | Potency [6] | outcome [7] | outcome [8] | Potency [9] | Potency [15] | outcome [16] | max response [10] 1.76% | outcome [11] | outcome [17] | outcome [12] | Potency [18]

CN=C(NC#N)Nc1ccc(C2=NNC(=O)CC2C)cc1 (stereo not drawn)
inactive: outcome [13] | outcome [1] | outcome [14] | Potency [2] | Potency [3] | activity change, positive = activation [4] 5.55% [at 42.5 µM] | outcome [5] | outcome [7] | outcome [8] | Potency [9] | outcome [16] | max response [10] 11.7% | outcome [11] | outcome [17] | outcome [12] | outcome [19] | Potency [18]

COc1ccc(S(=O)(=O)N2c3ccc(Cl)cc3[C@@](O)(c3ccccc3Cl)[C@H]2C(=O)N2CCC[C@@H]2C(N)=O)cc1OC
inactive: outcome [13] | outcome [1] | outcome [14] | Potency [2] | outcome [5] | outcome [7] | outcome [8] | Potency [9] | outcome [16] | outcome [11] | outcome [17] | outcome [19]

O=C1c2ccccc2C(=O)N1CCl
inactive: outcome [13] | outcome [1] | outcome [14] | Potency [2] | Potency [3] | activity change, positive = activation [4] 0.282% | outcome [5] | outcome [7] | outcome [8] | Potency [9] | Potency [15] | outcome [16] | max response [10] 1.28% | outcome [11] | outcome [17] | outcome [12] | outcome [19] | Potency [18]

O=C(c1ccc(O)cc1)c1ccc(O)c(O)c1O
inactive: outcome [13] | outcome [14] | Potency [2] | activity change, positive = activation [4] -5.51% | outcome [5] | Potency [6] | outcome [7] | outcome [8] | Potency [9] | Potency [15] | outcome [16] | max response [10] -10.5% | outcome [11] | outcome [17] | outcome [12] | outcome [19]

C#CC(C)N(C)C(=O)Nc1ccc(Cl)cc1 (stereo not drawn)
inactive: outcome [13] | outcome [1] | Potency [2] | activity change, positive = activation [4] 5.26% | outcome [5] | outcome [7] | outcome [8] | Potency [9] | outcome [16] | outcome [11] | outcome [17] | outcome [12] | outcome [19]

CC(C)(C)NC(N)=O
inactive: outcome [13] | outcome [1] | outcome [14] | Potency [2] | Potency [3] | activity change, positive = activation [4] 2.65% | outcome [5] | Potency [6] | outcome [7] | outcome [8] | Potency [9] | Potency [15] | outcome [16] | max response [10] 1.11% | outcome [12] | outcome [19] | Potency [18]

COc1cc(NS(=O)(=O)c2ccc(N)cc2)nc(OC)n1
inactive: outcome [13] | outcome [1] | Potency [2] | Potency [3] | outcome [5] | Potency [6] | outcome [7] | outcome [8] | Potency [9] | Potency [15] | outcome [16] | max response [10] 5.69% | outcome [11] | outcome [17] | outcome [12] | outcome [19]

CCCCCCCCC(=O)Cl
inactive: outcome [1] | outcome [14] | Potency [2] | Potency [3] | activity change, positive = activation [4] 0.757% | outcome [5] | Potency [6] | outcome [7] | outcome [8] | Potency [9] | Potency [15] | outcome [16] | max response [10] 10.1% | outcome [11] | outcome [17] | outcome [19] | Potency [18]

NC(CO)C(=O)NNCc1ccc(O)c(O)c1O (stereo not drawn)
inactive: outcome [13] | Potency [2] | Potency [3] | activity change, positive = activation [4] 1.5% [at 42.5 µM] | outcome [5] | Potency [6] | outcome [7] | outcome [8] | Potency [9] | Potency [15] | outcome [16] | max response [10] 2.85% | outcome [11] | outcome [17] | outcome [12]

OCCC(F)(F)C(F)(F)C(F)(F)C(F)(F)C(F)(F)C(F)(F)C(F)(F)C(F)(F)F
inactive: outcome [1] | outcome [14] | Potency [2] | outcome [5] | outcome [7] | Potency [9] | outcome [16] | outcome [11] | outcome [17] | outcome [12] | outcome [19] | Potency [18]

CCCCN
inactive: outcome [13] | outcome [1] | outcome [14] | Potency [2] | activity change, positive = activation [4] 3.11% [at 42.5 µM] | outcome [5] | Potency [6] | outcome [7] | outcome [8] | Potency [9] | Potency [15] | outcome [16] | max response [10] 9.77% | outcome [11] | outcome [17] | outcome [12] | outcome [19] | Potency [18]

CCOCCOCCOCC
inactive: outcome [13] | outcome [1] | outcome [14] | outcome [5] | Potency [6] | outcome [7] | outcome [8] | Potency [9] | Potency [15] | outcome [16] | max response [10] 4.8% | outcome [11] | outcome [17] | Potency [18]

C=CC(OCC)OCC
inactive: outcome [13] | outcome [1] | outcome [14] | Potency [2] | outcome [5] | outcome [7] | Potency [9] | Potency [15] | outcome [16] | max response [10] 8.05% | outcome [11] | outcome [17] | outcome [12] | outcome [19] | Potency [18]

CC(C)CCCCOC(=O)c1ccccc1C(=O)OCCCCC(C)C
inactive: outcome [1] | outcome [14] | Potency [2] | Potency [3] | activity change, positive = activation [4] -6.44% | outcome [5] | Potency [6] | outcome [7] | Potency [9] | Potency [15] | outcome [16] | max response [10] -1.41% | outcome [11] | outcome [17] | outcome [12] | outcome [19] | Potency [18]

OC[C@H](Cc1cccc(O)c1)[C@H](CO)Cc1cccc(O)c1
inactive: outcome [1] | outcome [14] | Potency [2] | activity change, positive = activation [4] -21.1% | outcome [5] | Potency [6] | outcome [7] | outcome [8] | Potency [9] | Potency [15] | outcome [16] | max response [10] -10.5% | outcome [11] | outcome [17] | outcome [19] | Potency [18]

Cc1cc(Cl)c(C)cc1Cl
inactive: outcome [13] | outcome [1] | outcome [14] | Potency [2] | activity change, positive = activation [4] -5.35% | outcome [5] | Potency [6] | outcome [7] | outcome [8] | Potency [9] | outcome [16] | max response [10] 6.26% | outcome [11] | outcome [17] | outcome [12] | outcome [19] | Potency [18]

CCCCCCOC(=O)CC
inactive: outcome [13] | outcome [1] | outcome [14] | Potency [2] | activity change, positive = activation [4] -0.0388% | outcome [5] | Potency [6] | outcome [7] | outcome [8] | Potency [9] | Potency [15] | outcome [16] | max response [10] 2.45% | outcome [11] | outcome [17] | outcome [12] | outcome [19] | Potency [18]

CC[C@H](C)C(=O)O[C@H]1C[C@H](O)C=C2C=C[C@H](C)[C@H](CC[C@@H](O)C[C@@H](O)CC(=O)O)[C@H]21
inactive: outcome [1] | outcome [14] | Potency [2] | outcome [5] | Potency [6] | outcome [7] | outcome [8] | Potency [9] | Potency [15] | outcome [16] | max response [10] 13.5% | outcome [11] | outcome [17] | outcome [12] | outcome [19] | Potency [18]

CC(CC=O)CCCC(C)(C)O (stereo not drawn)
inactive: outcome [13] | outcome [1] | outcome [14] | Potency [2] | Potency [3] | outcome [5] | outcome [7] | outcome [8] | Potency [9] | Potency [15] | outcome [16] | max response [10] 3.36% | outcome [11] | outcome [17] | outcome [19] | Potency [18]
